Hits are enriched below; roughly 7.3% of the tested compounds scored in any of these assays.
FLuc counter: inhibits or activates purified firefly luciferase, miR-21 counter-screen. hit rate 6.9% among 360,000. purified FLuc, Km substrates, luminescence inhibition. P08659. Potency, µM (doses to about 57.5 µM), for the others: at the highest dose activity change, negative = inhibition, hits mostly inhibitors;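 further: plate controls were vehicle for no effect and reference inhibitor for full effect; nearly all actives have a fitted effect of over 55% in size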
Target sequence (P08659 whole entry, looked up): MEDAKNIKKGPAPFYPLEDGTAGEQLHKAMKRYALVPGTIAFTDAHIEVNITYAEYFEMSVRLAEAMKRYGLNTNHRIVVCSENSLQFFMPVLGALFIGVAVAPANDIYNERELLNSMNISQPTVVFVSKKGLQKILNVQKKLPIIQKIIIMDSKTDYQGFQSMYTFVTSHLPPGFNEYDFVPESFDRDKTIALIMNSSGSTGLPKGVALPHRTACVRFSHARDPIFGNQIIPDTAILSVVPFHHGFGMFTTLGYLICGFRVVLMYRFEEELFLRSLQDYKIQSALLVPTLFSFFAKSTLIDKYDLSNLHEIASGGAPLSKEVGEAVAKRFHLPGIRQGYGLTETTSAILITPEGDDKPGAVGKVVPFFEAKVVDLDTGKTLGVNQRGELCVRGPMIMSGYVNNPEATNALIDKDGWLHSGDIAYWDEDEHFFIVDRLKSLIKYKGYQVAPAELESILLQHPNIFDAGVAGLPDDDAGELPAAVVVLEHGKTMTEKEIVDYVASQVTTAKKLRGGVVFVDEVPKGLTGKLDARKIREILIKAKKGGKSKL
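Purified P. pyralis luciferase, 10 nM final, with Km-level 10 uM D-luciferin and 10 uM ATP in 50 mM Tris acetate pH 7.5, 10 mM Mg acetate, 0.01% Tween-20, 0.05% BSA; 6-point qHTS titration about 60 µM downward; luminescence read.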
Rab9 promoter act: Rab9 promoter activation; Huh7 Rab9 promoter-luciferase reporter, luminescence, 24 h; Potency, µM (titrated, usually from 9.22 µM), inactives show at the top dose activation, negative = inhibition, hits mostly activators; hit rate 2.8% among 320,000; further: % of control where 0% means no effect; nearly all actives have a fitted effect of over 60% in size
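Stable Rab9-luc Huh7, 1500 cells/well, 2 h settle; cmpd in DMSO, 24 h, 37 °C/5% CO2; luciferase reagent 10 min RT; luminescence.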
SMN2 splice enh: SMN2 splice variant enhancement; Potency, µM (series often up to 46.1 µM), for the others: top-dose activity change, positive = activation, hits mostly activators; AID 1458; HEK293 SMN2-luciferase splicing reporter, luminescence, 30-36 h; hit rate 2.8% among 210,000; further: % of control where 0% means no effect; nearly all actives have a fitted effect of over 55% in size
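qHTS luciferase splicing reporter: luminescence rises when SMN2 exon 7 is included in transfected HEK293 cells. Compound exposure lasted 30-36 h at 37C, with 4.5 mM final sodium butyrate as control, followed by a ONE-Glo read.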
Luc counter: counter-screen: inhibitors of Kinase-Glo firefly luciferase; Potency, µM (highest dose often 38.3 µM), for inactives: at the top dose activity change, negative = inhibition, hits mostly inhibitors; Kinase-Glo luciferase, ATP luminescence, 8 min; hit rate 0.28% among 200,000; further: on the % scale 0 is the no-effect control and ±100 the full control effect; nearly all actives have a fitted effect of over 60% in size
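Compound is pinned into ATP-containing buffer (10 uM ATP, imidazole pH 7.2, 7 mM MgCl2). Kinase-Glo luciferase reagent is then added. Light output is recorded following an 8-min room-temperature incubation.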
NPC1 prom act: NPC1 promoter activation. Huh7 NPC1 promoter luciferase reporter, 24 h. Potency, µM (doses to about 9.22 µM), for inactives: top-dose activation, most hits filed as activators. hit rate 2.4% among 320,000. AID 485313; further: % of control where 0% means no effect; nearly all actives have a fitted effect of over 60% in size
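Compounds in DMSO were transferred onto Huh7 NPC1-luciferase reporter cells pre-incubated 2 h; after 24 h at 37 °C, Amplite reagent was dispensed and luminescence recorded 10 min later.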
* hit, by the source's call; [ ] = remark or other dose. The call rests on the fitted dose curve; in most records, active means well fitted curve in the direction sought with a large enough effect; inconclusive means small, poorly fitted or top-dose-only effect, or another doubt; inactive means no such curve, though single readings can be large; an effect the other way counts as inactive or inconclusive. Potency means the concentration at half of the fitted maximal effect.

`CC1=C(C(=O)OC2CCCCCC2)C(c2cccc(Cl)c2)CC(=O)N1` (centres undefined) gave FLuc counter -6.8% and SMN2 splice enh -1.9%.
Screening CC(=O)N(C)c1ccc(N=Nc2c(C)[nH]n(-c3ccccc3)c2=O)cc1 returned FLuc counter -15.1%, Rab9 promoter act -9.6% and NPC1 prom act -0.2%.
Cc1ccc(Nc2nc(C)cc(C)n2)c(Br)c1 was read as FLuc counter 21.3µM*, Rab9 promoter act 18.6%, SMN2 splice enh 4.4%, Luc counter 0.7% and NPC1 prom act 22.2%.
`O=C(O)c1ccc2c(c1)C(=O)/C(=C\c1ccco1)C2=O` gave FLuc counter 9.53µM*, Rab9 promoter act 0.2%, SMN2 splice enh 3.0%, Luc counter -22.8% and NPC1 prom act -1.1%.
COc1ccc(C)cc1NC(=O)N1CCCn2nc(C)cc21 was read as FLuc counter -1.2%.
`Cc1cccc(C)c1NC(=O)C1=C(O)c2sccc2N(C)S1(=O)=O` gave FLuc counter inconclusive, Rab9 promoter act -1.1%, SMN2 splice enh -11.0%, Luc counter -0.6% and NPC1 prom act -5.0%.
For COc1ccc(NC(=O)c2ccc(COc3ccc(C)cc3)o2)cc1 the results were FLuc counter 10.7µM*, Rab9 promoter act 28.5%, Luc counter -6.8% and NPC1 prom act 25.6%.
`Cc1cccc(C(=O)N/N=C/c2ccc(OC3CSC3)cc2)c1` gave FLuc counter 10.7µM*, Rab9 promoter act 1.8%, SMN2 splice enh -2.1%, Luc counter -1.6% and NPC1 prom act 12.5%.
`O=C(Nc1ccccc1F)Nc1ccccc1Br` gave FLuc counter 16.9µM*, Rab9 promoter act -16.9%, SMN2 splice enh 12.8%, Luc counter -6.4% and NPC1 prom act 26.2%.
For NCCC1([N+](=O)[O-])CCNCC1 the results were SMN2 splice enh -2.9%[9.22 µM] and Luc counter -5.6%[7.66 µM].
`CCC(C)NC(=O)Cn1c(=O)n(CC2CCC(C(=O)NC)CC2)c(=O)c2sccc21` (centres undefined) gave FLuc counter -0.1%.
`O=C(O)c1ccccc1C(=O)NCCCn1ccnc1` gave FLuc counter -0.5%, Rab9 promoter act 0.1% and NPC1 prom act -4.4%.
For CCOc1ccc(NC(=O)NC2CCCCCCC2)cc1 the results were FLuc counter 5.36µM*, Rab9 promoter act 3.55µM* and NPC1 prom act 1.78µM*.
Screening O=C(N/N=C/c1ccco1)c1cc(-c2ccc3ccccc3c2)n[nH]1 returned FLuc counter 19µM*, Rab9 promoter act 1.0%, SMN2 splice enh -1.1%, Luc counter -3.4% and NPC1 prom act -1.1%.
For COc1ccc(/C=N/N=C2/NC(=O)C(CC(=O)O)S2)cc1OCc1ccccc1Cl (centres undefined) the results were FLuc counter -3.0%, Rab9 promoter act -1.1%, SMN2 splice enh 11.1%, Luc counter 6.0% and NPC1 prom act -0.8%.
`O=C1/C(=C/c2ccc([N+](=O)[O-])cc2)CCC1C1CCCC1` (centres undefined) gave FLuc counter 0.757µM*, Rab9 promoter act -0.8%[1.84 µM] and NPC1 prom act -6.5%.
O=C(Nc1ccc(NC(=O)C2CC2)nc1)c1cccc(F)c1 was read as FLuc counter inconclusive, Rab9 promoter act 4.47µM* and NPC1 prom act inconclusive.
`COc1cc(NC(=O)c2ccnc(N)c2)cc(C(=O)Nc2cccc(C(F)(F)F)c2)c1` gave FLuc counter 19µM*, Rab9 promoter act -2.7% and NPC1 prom act -8.0%.
`O=C(O)c1cccc(NC(=O)c2cn(-c3ccccc3)nc2-c2ccc([N+](=O)[O-])cc2)c1` gave FLuc counter 16.9µM*, Rab9 promoter act 0.0% and NPC1 prom act -8.3%.
`COc1ccccc1OCCOCCOc1ccc(C)cc1Br` gave FLuc counter -10.8%, Rab9 promoter act -3.3%, SMN2 splice enh 4.7%, Luc counter -2.0% and NPC1 prom act -6.7%.
For O=C(Nc1ccc(-c2nc3ccccc3[nH]2)cc1)C1CCCO1 (centres undefined) the results were FLuc counter 1.2µM*, Rab9 promoter act 0.316µM*, SMN2 splice enh 2.24µM*, Luc counter 3.98µM* and NPC1 prom act 0.355µM*.
Screening O=C1C(C2=NC(C(=O)O)C3C(=O)N(c4ccc(Cl)cc4)C(=O)C23)=C(O)c2ccccc21 (centres undefined) returned FLuc counter 6.75µM*, Rab9 promoter act 9.7%, SMN2 splice enh -2.7%, Luc counter -12.4% and NPC1 prom act -3.7%.
Screening Cc1ccc(CC(=O)Nc2ccc(C(=O)N3CCCCC3)cc2)cc1 returned FLuc counter 2.6%, Rab9 promoter act 1.3% and NPC1 prom act 7.1%.
For Cc1nn(-c2ccccc2)c(C)c1/C=N/NC(=O)c1cc(-c2ccc(Cl)s2)[nH]n1 the results were FLuc counter 10.7µM*, Rab9 promoter act -19.1%, SMN2 splice enh -14.9%, Luc counter -0.5% and NPC1 prom act -24.9%.
For COc1ccc(CNC(=O)Nc2ccc(OC)cc2)cc1 the results were FLuc counter -1.7%, Rab9 promoter act -3.7%, SMN2 splice enh 29.5%, Luc counter 2.6% and NPC1 prom act -0.6%.
Screening O=C(O)CCC(=O)N1CCN(c2ccc(C(=O)c3ccc(F)cc3)cc2)CC1 returned FLuc counter inconclusive, Rab9 promoter act 0.7%, SMN2 splice enh -13.6%, Luc counter -1.4% and NPC1 prom act -1.0%.
Screening O=C(Nc1ccc(Cl)cc1)c1ccc2nsnc2c1 returned FLuc counter inconclusive, Rab9 promoter act 3.98µM*, SMN2 splice enh 11.2µM*, Luc counter -1.4% and NPC1 prom act 2.51µM*.
Screening Cn1c2ccccc2c2cc(/C=N/NC(=O)c3ccccc3F)ccc21 returned FLuc counter 7.57µM*, Rab9 promoter act 12.8% and NPC1 prom act -10.2%.
For O=C(Nc1ccc(S(=O)(=O)NCc2ccccc2)cc1)Nc1ccc2c(c1)OCO2 the results were FLuc counter 21.3µM*, Rab9 promoter act 27.2%, SMN2 splice enh inconclusive, Luc counter -0.3% and NPC1 prom act 29.6%.
For Cc1cc2c(cc1C)NC1=C(N2)OC(c2cccc(O)c2)C1=O (centres undefined) the results were FLuc counter inconclusive, Rab9 promoter act -3.3% and NPC1 prom act -0.6%.
For COc1cc(Cl)c(C)cc1NC(=O)C1CCN(c2nc3ccccc3n3cccc23)CC1 the results were FLuc counter -2.3%.
Screening CNC(=O)CSc1nc(N)c2c3c(sc2n1)CCC3 returned FLuc counter inconclusive, Rab9 promoter act 0.5%, SMN2 splice enh -12.6%, Luc counter -6.1% and NPC1 prom act -1.4%.
Screening O=C(COc1ccc(Cl)cc1Cl)NN=C1CCCCC1 returned FLuc counter 7.57µM*, Rab9 promoter act -7.3%, SMN2 splice enh -17.5%, Luc counter 2.8% and NPC1 prom act -0.4%.
`Cc1ccc(Nc2nc(Cl)c(C=O)s2)cc1Cl` gave FLuc counter 21.3µM*, Rab9 promoter act -0.3%, SMN2 splice enh 4.5%, Luc counter -10.1% and NPC1 prom act -7.1%.
O=C(Cn1cnc2ccccc2c1=O)c1ccc2c(c1)OCCO2 was read as FLuc counter 6.01µM*, Rab9 promoter act 1.26µM*, SMN2 splice enh 11.2µM*, Luc counter 0.0% and NPC1 prom act 2µM*.

Assay outcomes (PubChem BioAssay)
